Experimental data from PubChem BioAssay (NCATS).
Results filed as inconclusive are left out. Calls of active or inactive are those of the source. Calls follow the shape of the dose curve; as a rule, active = well fitted cell-killing curve with a large enough effect; inconclusive = small, poorly fitted or top-dose-only effect; inactive = flat fitted curve, though single readings scatter.

experiment: Cell Viability - LYMP2-002 (AID 977); conditions: LYMP2-002 lymphoblastoid cell viability, qHTS; series mostly up to 92.2 µM; activity change, negative = cytotoxic: at the top concentration;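 also: compound exposure lasted 24 h at 37 °C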;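 as to activity change, negative = cytotoxic: plate controls were DMSO only for no effect and 92 µM tetraoctylammonium bromide for full effect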
Text: NIH Chemical Genomics Center [NCGC]
NIH Molecular Libraries Screening Centers Network [MLSCN]
National Institutes of Environmental Health Sciences [NIEHS]
National Toxicology Program [NTP]
We have developed a 1536-well cell-based assay for quantitative high throughput screening (qHTS) against a number of cell lines to determine in vitro cytotoxicity of small molecules. This particular assay uses a human lymphoblastoid cell line (LYMP2-002) purchased from Coriell Institute for Medical Research.
NCGC Assay Protocol Summary:
The CellTiter-Glo luminescent cell viability assay (Promega) is a homogeneous method to measure the number of viable cells in culture. The end point readout of this assay is based on quantitation of intracellular ATP, an indicator of metabolic activity, using the luciferase reaction. Luciferase catalyzes the oxidation of beetle Luciferin to oxyluciferin and light in the presence of ATP. The luminescent signal is proportional to amount of ATP present.
Using the CellTiter-Glo luminescent cell viability assay, the amount of cellular ATP was measured in the lymphoblastoid cell line with complete culture medium following compound treatment for 24 hours. The assay was performed in opaque white Kalypsys 1536-well plates. In the screen, tetraoctylammonium bromide was used as positive control. Library compounds were measured for their ability to cause acute toxicity in the cell line, as reflected by a decrease in intracellular ATP levels, in a concentration-dependent manner. […] AC50 values were determined from concentration-response data modeled with the standard Hill equation.
qHTS protocol for CellTiter Glo lymphoblastoid cellular assay
[Step] [Parameter] [Value] [Description]
1. Reagent; 5 uL; 2500 lymphoblastoid cells/well
2. Time; 5 hr; 37 C incubation
4. Controls; 23 nL; Tetraoctylammonium bromide 6.4pM to 92 uM
5. Time; 24 hr; 37 C incubation
6. Reagent; 5 uL; CellTiter Glo reagent
7. Time; 30 min; Room Temperature
8. Detection; Luminescence; Viewlux plate reader
Keywords: cell viability, cytotoxicity, lymphoblastoid cell line, luminescence, NTPHTS, NTPHTS_NCGC, NIEHS, DSSTox, MLSMR, MLSCN, NIH Roadmap, qHTS, NCGC
Potency is read from the fitted curve at half-maximal effect.

Structure (SMILES) | activity change, negative = cytotoxic | Potency
CCCCCC[N+](=O)[O-] | 0.841% (inactive) | –
Cc1cccc(N)c1C | -16.8% (inactive) | –
CC(Cl)CCl (stereo not given) | -1.11% (inactive) | –
CN=C=O | 5.71% (inactive) | –
Cc1cc(-c2cc(C)c(N)c(C)c2)cc(C)c1N | 6.34% (inactive) | –
N#CC(O)c1ccccc1 (stereo not given) | 11.8% (inactive) | –
C=CC(=O)OC | 5.64% (inactive) | –
O=C(O)CCl | -13.9% (inactive) | –
O=NN1CCCCC1 | 17.1% (inactive) | –
Nc1ccc([N+](=O)[O-])cc1[N+](=O)[O-] | 4.06% (inactive) | –
C=COC(C)=O | -9.44% (inactive) | –
Oc1cc(Cl)c(Cl)c(Cl)c1Cl | -29.2% (inactive) | –
CC(C)OC(=O)Cc1ccccc1 | -1.02% (inactive) | –
CCC[N+](=O)[O-] | -1.8% (inactive) | –
BrCCc1ccccc1 | -0.487% (inactive) | –
Cc1ccc(N)cc1Cl | 1.21% (inactive) | –
O=Cc1ccc(Cl)cc1Cl | -1.69% (inactive) | –
CN(C)c1ccc(N(C)C)cc1 | -40.6% (inactive) | –
COC(=O)c1ccccc1N | -2.9% (inactive) | –
Oc1cccc(Cl)c1Cl | 0.983% (inactive) | –

Structure (SMILES) | activity change, negative = cytotoxic | Potency
ClCc1ccccn1 | 8.61% (inactive) | –
CCCC[N+](=O)[O-] | 9.76% (inactive) | –
CNC(=O)O/N=C/C(C)(C)S(C)=O (stereo not given) | 3.46% (inactive) | –
COP(=S)(OC)SCn1nnc2ccccc2c1=O | 9.97% (inactive) | –
CCCCCc1cc(O)cc(O)c1 | -2.35% (inactive) | –
Clc1ccccc1 | 17.3% (inactive) | –
CC1CC(=O)O1 (stereo not given) | -8.41% (inactive) | –
Cc1ccc(N)cc1N | -10% (inactive) | –
Cl/C=C/CCl | 9.07% (inactive) | –
ClCC(Br)CBr (stereo not given) | -0.169% (inactive) | –
COc1c(C(C)(C)C)cc([N+](=O)[O-])c(C)c1[N+](=O)[O-] | -0.617% (inactive) | –
CCOP(=O)(OCC)OCC | -4.82% (inactive) | –
CC(C)CON=O | -6.9% (inactive) | –
ClC(Cl)c1ccccc1 | 8.43% (inactive) | –
C=C(Cl)CSC(=S)N(CC)CC | -6.58% (inactive) | –
CC(C)[C@]12CC(=O)[C@H](C)[C@H]1C2 | -2.02% (inactive) | –
CN1CSC(=S)N(C)C1 | – | 31.6 µM (active)
Nc1cccc(Cl)c1 | -11.5% (inactive) | –
CN(C)C(=O)Nc1ccc(Cl)cc1 | 0.0303% (inactive) | –
Clc1ccc(Cl)c(Cl)c1 | 5.03% (inactive) | –
